Jurkat NFkB inh – inhibitors of induced NF-kB luciferase reporter, primary screen, TCR NF-kB activation inhibitor project, cell-based, luminescence, uHTS; inhibition, % at 4 µM; Jurkat, PMA/ionomycin-induced NF-kB luciferase reporter; 330,000 tested, 0.53% active; in the data active means inhibition above about 50%
697 NFkB inh – inhibitors of PMA/ionomycin-induced NF-kB reporter, 697 cells, primary screen, B-cell NF-kB inhibitor project, cell-based, luminescence, uHTS; 697 B-cell NF-kB luciferase reporter, 16 h; 330,000 tested, 0.33% active; inhibition, % at 4 µM; in the data active means inhibition above about 35%
CFTR F508del cor – F508del CFTR correction, initial screen, CFBE line, single point | 350,000 tested, 0.36% active | AID 720511, 2013 | CFBE cells, YFP halide quenching; stimulated with forskolin plus potentiator P3; % fluorescence drop versus neutral controls | activity (quench increase), % at 7.58 µM;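 active means mean added fluorescence quench of at least 8% versus neutral control, with both replicates also reaching 8%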;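 further: cells transiently co-express mutant CFTR-F508del with the halide-sensitive YFP; corrector assay measuring rescue of mutant channel to the surface after 24 h compound exposure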
HIF act – HIF pathway transcriptional activators, primary screen, cell-based, U2OS HRE-luciferase, luminescence | U2OS HRE-luciferase reporter; normalized: DMSO 0%, desferrioxamine 100% | 300,000 tested, 0.32% active | activation, % at 7.5 µM (by protocol);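 active means mean activation of at least 10% of the iron chelator positive control signal, with at least half of replicates also reaching 10%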
Jurkat NFkB conf – PMA/ionomycin-induced NF-kB reporter inhibitors, Jurkat retest, confirmation, T-cell NF-kB inhibitor project, cell-based, luminescence, single concentration. shares compounds with Jurkat NFkB inh. Jurkat NF-kB luciferase, 16 h. inhibition, % at 4 µM. 2,700 tested, 27% active. AID 435020, 2010;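 active means inhibition reaching about 45% at 4 µM in either replicate, limit read from the data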
697 NFkB conf – PMA/ionomycin-induced NF-kB reporter inhibitors, 697 retest, confirmation, B-cell NF-kB inhibitor project, cell-based, luminescence, single concentration; 2,000 tested, 35% active; shares compounds with 697 NFkB inh; 697 B-cell NF-kB luciferase, 16 h; inhibition, % at 4 µM; in the data active means inhibition mostly above about 28%, no sharp cut-off; inactive means mostly below about 22%
Of the large screens only hits and unclear results are named; the others gave an inactive call (follow-up assays come after a bar, where shown); ! = not active in a repeat. Most compounds without a hit are left out; they make up all but 0.93% or so of the library.

O=C(Nc1nc2ccccc2[nH]1)c1cc2ccccc2o1	none | Jurkat NFkB conf inactive
Cc1ccc(-c2cc(-c3ccc(F)cc3)n[nH]2)c(O)c1	none | Jurkat NFkB conf inactive | 697 NFkB conf inactive
CCC(=O)N1CCC2(CC1)CN(Cc1ccc(Cl)cc1)[C@H](CO)c1[nH]c3cc(OC)ccc3c12	none (no result: Jurkat NFkB inh, 697 NFkB inh, HIF act)
COc1ccc(NC(=O)CCC(=O)c2ccc(F)cc2)cc1	none (no result: Jurkat NFkB inh, 697 NFkB inh, HIF act)
CCCC#Cc1ccc([C@H]2[C@H](CO)N3CCCCN(CC4CC4)C[C@@H]23)cc1	none (no result: Jurkat NFkB inh, 697 NFkB inh, HIF act)
Cc1cc(/C=C2\SC(=O)N(C)C2=O)c(C)n1-c1ccc(O)cc1	none | 697 NFkB conf inactive
COc1cc2c(cc1NC(=O)c1ccc(C(C)(C)C)cc1)CCCC2	none (no result: CFTR F508del cor) | 697 NFkB conf inactive
Cn1c(SCC(=O)Nc2cc(Cl)cc(Cl)c2)nnc1-c1ccc2nonc2c1	697 NFkB inh 38 | 697 NFkB conf inactive
CCOC(CNC(=O)c1ccc2nc(N3CCC(C)CC3)sc2c1)OCC	none (no result: CFTR F508del cor) | 697 NFkB conf inactive
O=C(N/N=C/C(Br)=C\c1ccccc1)c1n[nH]c2c1CCC2	HIF act 12 (no result: CFTR F508del cor) | 697 NFkB conf inactive
COc1ccc(-c2cc(-c3ccccc3O)[nH]n2)cc1	none (no result: CFTR F508del cor) | Jurkat NFkB conf inactive | 697 NFkB conf inactive
CCOC(=O)c1c(C)[nH]c(C(=O)Nc2ccc(NC(C)=O)cc2)c1C	none
Cc1cc2ccccn2c1C(=O)c1ccc(NN)c([N+](=O)[O-])c1	697 NFkB inh 45 | 697 NFkB conf 42
O=C(O)c1ccccc1C(=O)Nc1cccc([N+](=O)[O-])c1	none
Cn1c(N=Nc2ccccc2)nc2ccccc21	none | 697 NFkB conf inactive
Clc1ccc(-c2nc3nc4ccccc4nc3n2Cc2ccco2)cc1	none (no result: CFTR F508del cor, HIF act) | 697 NFkB conf inactive
COc1ccc(/C=C2\SC(=S)N(CCC(=O)Nc3ccc(C(=O)O)cc3)C2=O)cc1	697 NFkB inh 44 | 697 NFkB conf 60
Cc1ccc(-c2nc3nc4ccccc4nc3n2Cc2ccco2)cc1	none (no result: CFTR F508del cor) | 697 NFkB conf inactive
Cc1ccc(NC(=O)O/N=C/c2c(C)nn(C(C)(C)C)c2C)cc1Cl	697 NFkB inh 63 | 697 NFkB conf 78
O=C(Nc1cccnc1)c1cc2c(ccc3ccccc32)o1	none (no result: CFTR F508del cor) | Jurkat NFkB conf inactive
N#Cc1cnn2c1nc(N1CCOCC1)c1ccccc12	697 NFkB inh 36 (no result: CFTR F508del cor) | 697 NFkB conf inactive
CC1CN/C(=C\C(=O)c2ccc(Cl)cc2)C(=O)N1 (stereo not drawn)	none (no result: CFTR F508del cor) | Jurkat NFkB conf inactive | 697 NFkB conf inactive
CCC(=O)N1[C@@H]2c3cccc(=O)n3C[C@@H]2[C@@H](CO)[C@@H]1C(=O)N[C@@H](C)c1ccccc1	none (no result: Jurkat NFkB inh, 697 NFkB inh, HIF act)
CCCC(=O)Nc1ccc(-c2nc3cc(C)c(C)cc3o2)cc1	none (no result: CFTR F508del cor) | Jurkat NFkB conf inactive | 697 NFkB conf inactive
Cn1c(=O)[nH]c(=O)c2c1nc([N+](=O)[O-])n2Cc1ccccc1	none
N#Cc1c(NC(=O)CSc2ncn[nH]2)sc2c1CCCC2	Jurkat NFkB inh 52, 697 NFkB inh 62 (no result: CFTR F508del cor) | Jurkat NFkB conf inactive | 697 NFkB conf 47
CC1CCc2c(sc(NC(=O)CSc3ncn[nH]3)c2C#N)C1 (stereo not drawn)	Jurkat NFkB inh 61, 697 NFkB inh 58 | Jurkat NFkB conf 61 | 697 NFkB conf 52
CC=Cc1ccc2n(c1=O)C[C@H]1[C@H](CO)[C@@H](C(=O)NCCC)N(CC3CCOCC3)[C@@H]21 (mixture of isomers)	none (no result: Jurkat NFkB inh, 697 NFkB inh, HIF act)
COc1ccc(CN(C)c2ccc(S(=O)(=O)N3CCN(C)CC3)cc2[N+](=O)[O-])cc1OC	Jurkat NFkB inh 68, 697 NFkB inh 87 (no result: HIF act) | Jurkat NFkB conf 75 | 697 NFkB conf 97
Cc1ccc(N=Nc2c(N)nn(-c3ccccc3)c2N)cc1	none (no result: CFTR F508del cor) | 697 NFkB conf inactive
COc1ccc(NS(=O)(=O)c2cccc(NC(=O)c3ccc(Cl)nc3)c2)cc1	Jurkat NFkB inh 72, 697 NFkB inh 64 | Jurkat NFkB conf 67 | 697 NFkB conf 54
CCC(=O)N(C)C[C@@H]1Oc2cc(-c3cccc(F)c3)ccc2S(=O)(=O)N([C@@H](C)CO)C[C@H]1C	none (no result: Jurkat NFkB inh, 697 NFkB inh, HIF act)
CCC(=O)N/C(N)=N/c1nc2ccccc2o1	none
CC1=CC(C)(C)Nc2ccc(OS(=O)(=O)c3ccc(C)cc3)cc21	none (no result: CFTR F508del cor)
Nc1ccc(-c2nc3cc(N)ccc3s2)cc1	none (no result: HIF act) | Jurkat NFkB conf inactive
C[C@@H]1CCCCO[C@@H](CN(C)CC2CCCCC2)[C@H](C)CN([C@@H](C)CO)C(=O)c2cc(NC(=O)Cc3ccccc3)ccc2O1	none (no result: Jurkat NFkB inh, 697 NFkB inh, HIF act)
CCCC(=O)N1CC2(CN[C@H](CO)c3c2c2ccc(OC)cc2n3C)C1	none (no result: Jurkat NFkB inh, 697 NFkB inh, HIF act)
Cc1c(C(=O)Nc2cccc([N+](=O)[O-])c2)csc1-c1ccccc1	none (no result: CFTR F508del cor) | Jurkat NFkB conf inactive | 697 NFkB conf inactive
COc1ccccc1N1CCN(c2ccc3ccccc3n2)CC1	none | Jurkat NFkB conf inactive | 697 NFkB conf inactive
COc1cc(C2NC(=O)NC(C)=C2C(=O)OC(C)(C)C)ccc1OCC(=O)O (stereo not drawn)	697 NFkB inh 40.1 (no result: CFTR F508del cor) | 697 NFkB conf inactive
COc1ccccc1-c1cnc2c(c1)C(=O)N([C@H](C)CO)C[C@@H](C)[C@H](CN(C)Cc1ccc(C(=O)O)cc1)O2	none (no result: Jurkat NFkB inh, 697 NFkB inh, HIF act)
Cc1cccc(/C=C2\CCC(=C3SCCCS3)C2=O)c1	none (no result: CFTR F508del cor) | 697 NFkB conf inactive
CCN1C(=C(C#N)C#N)C=Cc2cc(C)ccc21	none
CCSCCOC(=O)C1=C(C)NC2=C(C(=O)CCC2)C1c1coc2ccccc2c1=O (stereo not drawn)	697 NFkB inh 35.9 (no result: CFTR F508del cor) | 697 NFkB conf inactive
COc1ccc(NC(=O)CSc2nnc(-c3cccc(O)c3)o2)cc1	none
CN1C(=O)c2cc(NC(=O)C3CCOCC3)ccc2OC[C@@H]2O[C@H](CC(=O)NC3CCCC3)CC[C@@H]21	none (no result: Jurkat NFkB inh, 697 NFkB inh, HIF act)
O=S(=O)(NCc1ccncc1)c1ccc(Br)s1	697 NFkB inh 51 (no result: CFTR F508del cor) | 697 NFkB conf 45
Cc1cc2ccccn2c1C(=O)c1cc([N+](=O)[O-])cc([N+](=O)[O-])c1	none
CC1=Nc2cc(C(=O)N3CCCC3)ccc2Sc2c(C)ccc(C)c21	none | 697 NFkB conf inactive
COCCNC(=O)C[C@@H]1C[C@@H]2c3cc(NC(=O)COC)ccc3O[C@@H]2[C@@H](CO)O1	none (no result: Jurkat NFkB inh, 697 NFkB inh, HIF act)
